Compounds with a hit are over-represented: about 1.4% of the library has one in this group of screens.
RecA intein inh = Mtb RecA intein splicing inhibitors, primary screen, biochemical, fluorescence, HTS | Protein RecA (Mycobacterium tuberculosis (strain ATCC 25618 / H37Rv)), P9WHJ3 | cell-free RecA intein splicing | inhibition, % (test concentration not listed) | actives 0.75% (n = 290,000) | AID 2221, 2009; in the data active = inhibition above about 30%; inconclusive = no clear call, values can overlap the other calls
PrP 5UTR inh = inhibition of PrP 5' UTR reporter expression. cell-based PrP 5' UTR mRNA reporter, plate reader. inhibition, % (test concentration not listed). actives 0.35% (n = 340,000); in the data active = inhibition above about 52%
Mtb hypoxia inh = PubChem AID 1159583; actives 0.1% (n = 300,000); M. tuberculosis hypoxia-regulated fluorescent reporter, fluorescence; fluorescence inhibition, % (no concentration beside the values); in the data active = fluorescence inhibition mostly above about 23%, no sharp cut-off; inactive = mostly below about 17%
PrPC TRFRET = inhibitors of human cell surface prion protein PrPC, primary screen, cell-based, TR-FRET. Major prion protein (Homo sapiens), P04156. TR-FRET read-out. inhibition, % at 13.8 µM. actives 0.43% (n = 370,000). AID 720596, 2013; in the data active = inhibition above about 24%
3CLpro inhibitor = SARS-CoV 3CLpro protease inhibitors, primary screen, biochemical, quenched FRET; Replicase polyprotein 1ab (Severe acute respiratory syndrome coronavirus), P0C6X7; recombinant SARS-CoV 3CLpro, quenched FRET peptide cleavage; inhibition, % at 6 µM; actives 0.14% (n = 290,000); AID 1706, 2009; in the data active = inhibition above about 12%
BJeLR lethal = MLPCN primary cell-based screen for lethality selective to Ras in HRASV12 cells; actives 0.17% (n = 300,000); BJeLR (HRASV12) viability, CellTiter-Glo ATP luminescence, 48 h; AID 1554, 2009; inhibition, % (no concentration beside the values); in the data active = inhibition above about 50%; inconclusive = no clear call, values can overlap the other calls
PrP UTR cherry = prion 5' UTR mRNA inhibition, cherry-pick retest; shares compounds with PrP 5UTR inh; cell-based prion protein 5' UTR reporter, plate reader; inhibition, % at 2.5 µM; actives 48% (n = 1,100); in the data active = inhibition above about 54%; inconclusive = no clear call, values can overlap the other calls
A number is an active result; n = inactive; u = inconclusive; x = no result given; ! = repeats disagree.

SMILES	RecA intein inh	PrP 5UTR inh	Mtb hypoxia inh	PrPC TRFRET	3CLpro inhibitor	BJeLR lethal	PrP UTR cherry
O=C(NN=Cc1cc([N+](=O)[O-])ccc1Cl)c1cnccn1	x	x	n	x	x	x	x
COc1ccc(-c2noc(-c3ccccc3C(=O)N3CCOCC3)n2)cc1	n	n	n	n	n	n	x
Cc1ccccc1COC(=O)c1cc([N+](=O)[O-])ccc1N1CCOCC1	x	n	n	n	n	n	x
COc1ccc(CC(=O)NN=Cc2cc(Br)cs2)cc1OC	x	x	n	x	x	x	x
O=C(Cn1ncc(Cl)c(Cl)c1=O)c1ccc(Cl)cc1	n	n	n	n	n	n	x
O=c1[nH]c(=O)n(Cc2ccco2)c2c1C(C(F)(F)F)(C(F)(F)F)N=C(CCC1CCCCC1)N2	n	n	n	n	n	n	x
CCCNS(=O)(=O)c1cccc(C(=O)OCc2cc(=O)oc3cc(OC)ccc23)c1	n	57.2	n	n	n	n	69.2
CSc1ccc(COC(=O)c2cc([N+](=O)[O-])ccc2N2CCOCC2)cc1	n	72	n	n	x	56	89
COc1ccc(C2CC=C(C(=O)O)C(c3ccc(F)cc3)N2S(=O)(=O)c2ccc(Cl)cc2)cc1 (stereo not given)	x	x	n	x	x	x	x
CCOc1ccc(-n2c(Cc3cc(=O)[nH]c(=O)[nH]3)nnc2SCC(=O)NC2CCCC2)cc1	x	n	x	n	n	x	x
COc1ccc2c(c1)sc1nc(-c3ccccc3)cn12	n	89	x	n	n	n	89
Cc1cccc(C)c1OCc1n[nH]c(=S)o1	n	73.2	n	n	n	n	n
O=C(C1=CC(C2CC2)CC(OCc2ccc(CO)cc2)O1)N1CCN(Cc2ccccc2)CC1 (stereo not given)	x	x	n	x	x	x	x
COc1ccc(C=C2Oc3ccccc3C2=O)cc1	x	x	n	x	x	x	x
CC1CN(C(C)CO)C(=O)c2cc(NC(=O)CCN3CCOCC3)ccc2OC1CN(C)C(=O)Nc1ccccc1 (stereo not given)	x	x	n	x	x	x	x
O=C(c1cc([N+](=O)[O-])ccc1N1CCOCC1)N1CCN(c2ccccc2)CC1	n	81	x	n	n	56	92
CCCCCC(=O)NC(=S)Nc1ccc(Br)cc1C	n	57	n	n	n	n	n
CCN(C(=O)c1cc2cc(OC)ccc2oc1=O)c1ccccc1	n	67	x	n	n	n	u
COC(=O)C1=C(c2ccc(C(C)=O)cc2)CC2CCC1N2C(=O)NCCOc1ccccc1Cl (stereo not given)	x	x	n	x	x	x	x
COc1cc(/C=C2\COC/C(=C\c3cc(OC)c(OC)c(OC)c3)C2=O)cc(OC)c1OC	n	89.1	x	n	n	n	96.8
COc1cc(CCN2C(=O)NC(CCc3ccccc3)C(C(C)=O)=C2C)cc(OC)c1OC (stereo not given)	x	x	n	x	x	x	x
O=c1cc2c(nn1Cc1cccc(Cl)c1)-c1ccccc1CC2	n	57	x	n	n	n	n
CCCCC(=O)NC(c1ccc(Cl)cc1Cl)c1ccc2cccnc2c1O (stereo not given)	n	n	x	n	n	n	x
COC(CNC(=O)C1CCCN1C(=O)OCc1ccccc1)OC (stereo not given)	n	n	n	n	n	n	x
O=C(O)C1(Br)CC12c1ccccc1-c1ccccc12 (stereo not given)	x	53.8	x	n	x	x	n
SMILES	RecA intein inh	PrP 5UTR inh	Mtb hypoxia inh	PrPC TRFRET	3CLpro inhibitor	BJeLR lethal	PrP UTR cherry
CCCCCCSc1ccc(C2N[C@@](CC(C)C)(C(=O)OC)C3C(=O)N(CC)C(=O)C23)cc1 (stereo not given in full)	x	x	n	x	x	x	x
CSCC(=O)NC1CCCc2c1cnn2-c1cc(F)cc(F)c1 (stereo not given)	n	n	n	n	n	n	x
Cn1cccc1/C=C1\SC(=Nc2ccc(O)cc2)NC1=O	n	68.8	n	n	n	62.3	82.3
O=c1cc2c(nn1Cc1ccc(Cl)cc1)-c1ccccc1CC2	n	n	n	n	n	n	x
COC1C(C)OC(OC2CC(C)(O)Cc3cc4c(c(O)c32)C(=O)c2c(O)cc3c(c2C4=O)OC2OC3(C)C(O)C(N(C)C)C2O)C(OC)C1(C)OC (stereo not given)	x	90	x	n	x	x	81
O=C(Nc1nnc(-c2ccccc2)o1)NC1CCCCC1	n	78	n	n	n	n	n
O=C(CN1C(=O)c2ccccc2S1(=O)=O)c1ccc(OC(F)F)cc1	n	67	n	x	n	n	64
COc1ccc(SCC(C)CN2CCC(C(C)(C)C)CCC2=O)cc1 (stereo not given)	x	x	n	x	x	x	x
O=C(c1ccc(Br)cc1)c1cc([N+](=O)[O-])ccc1N1CCCCC1	n	58	n	n	n	n	94

From PubChem
